The supplement of paper PMC3334620
The full ranking holds about 33,000 sequences; the median of “E-score (-0.5 to 0.5)” is about -0.016, and the highest 2% start at about 0.3. This excerpt belongs to a sample that is enriched for the highest values.

biological target: T1, Yer184c (UniProt P39961); test: PBM E-score (8-mer binding enrichment) (E-score (-0.5 to 0.5)); higher = stronger / more preferred TF binding; details: protein concentration: 100 nM; construct: GST-full length
T1 sequence: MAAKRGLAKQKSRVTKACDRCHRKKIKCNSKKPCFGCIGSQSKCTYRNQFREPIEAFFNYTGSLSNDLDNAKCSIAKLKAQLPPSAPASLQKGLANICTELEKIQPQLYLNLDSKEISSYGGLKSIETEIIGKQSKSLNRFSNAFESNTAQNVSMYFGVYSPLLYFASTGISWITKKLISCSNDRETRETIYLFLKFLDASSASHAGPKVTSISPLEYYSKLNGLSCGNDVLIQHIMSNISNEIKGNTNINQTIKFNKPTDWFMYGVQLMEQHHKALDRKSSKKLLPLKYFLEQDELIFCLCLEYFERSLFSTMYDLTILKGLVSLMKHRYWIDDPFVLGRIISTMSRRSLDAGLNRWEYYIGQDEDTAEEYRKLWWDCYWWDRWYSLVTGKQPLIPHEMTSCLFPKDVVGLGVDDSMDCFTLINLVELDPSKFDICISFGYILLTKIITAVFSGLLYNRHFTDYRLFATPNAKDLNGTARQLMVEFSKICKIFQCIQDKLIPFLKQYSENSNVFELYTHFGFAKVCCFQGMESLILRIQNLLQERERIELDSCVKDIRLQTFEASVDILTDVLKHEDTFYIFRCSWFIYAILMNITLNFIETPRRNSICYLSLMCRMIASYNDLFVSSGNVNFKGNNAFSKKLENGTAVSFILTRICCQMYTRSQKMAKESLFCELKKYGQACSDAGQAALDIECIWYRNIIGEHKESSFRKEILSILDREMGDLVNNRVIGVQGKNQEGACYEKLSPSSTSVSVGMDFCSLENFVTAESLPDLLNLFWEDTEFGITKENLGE
Method in brief: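 Each ungapped eight-base word and its reverse complement, pooled, received an E-score from the Universal PBM Analysis Suite. Underlying scans, normalised with masliner, recorded fluorescent anti-GST bound to GST-tagged yeast transcription factors. These were applied at about 100-200 nM to universal all-10-mer Agilent arrays double-stranded by primer extension.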

| Sequence | PBM E-score |
| --- | --- |
| AATAACCA | 0.0129 |
| CGGATGAA | 0.351 |
| ATATCGGA | 0.277 |
| GATTCCGA | 0.33 |
| GACGGCGA | -0.034 |
| AATTTCCA | 0.145 |
| GGGATAAC | -0.0432 |
| TATTCCAA | 0.115 |
| AGTATCCG | 0.332 |
| AACTGCAA | 0.0848 |
| ATTTGTGA | 0.0908 |
| AAGGGGAC | -0.0399 |
| CCGGAAAC | 0.396 |
| GCGGGAAC | -0.00769 |
| ATCCACTC | -0.00405 |
| TCCGGTAA | 0.387 |
| CCGGAAGC | 0.329 |
| CAATAGAG | -0.242 |
| GACACTCA | -0.0521 |
| ACCTCCGG | 0.357 |
| CGGTATTA | 0.251 |
| AGCCCGTA | -0.276 |
| ATGCCGAC | 0.243 |
| AGCATTTA | 0.0356 |

| Sequence | PBM E-score |
| --- | --- |
| ATATTTAC | 0.202 |
| ATTGTGAG | 0.09 |
| CCCGGACA | 0.283 |
| CCTTCAGC | -0.152 |
| GATTCGCA | 0.131 |
| CAGTAGAA | -0.069 |
| TAAATCCA | 0.00272 |
| CCCGGCAC | 0.0863 |
| AATAATAG | 0.00819 |
| GACAAGAA | 0.151 |
| GCCAACCC | -0.059 |
| TTCAAGAA | 0.312 |
| TCGCCAAA | -0.0461 |
| GATCCAAA | 0.196 |
| AGAACAAA | 0.349 |
| ATGCCGGC | 0.399 |
| CGGTTCGC | 0.0153 |
| ATGAACAG | 0.17 |
| ATCTTTTC | 0.0824 |
| ACCGGATC | 0.229 |
| AGGTATTG | -0.0873 |
| AGCCCGGC | 0.309 |
| ACGGCTTC | 0.0891 |
| AACTCGAT | 0.12 |

| Sequence | PBM E-score |
| --- | --- |
| ACCGAGCA | 0.225 |
| CGCGCACA | 0.112 |
| CTCGCCGA | 0.193 |
| GATTCCCA | -0.0287 |
| CCCGGTAA | 0.221 |
| CTTTCGGC | 0.201 |
| CATCCGGG | 0.223 |
| AAATCGGT | 0.0224 |
| AGGTAGAA | -0.0769 |
| ATCCGGGG | 0.262 |
| GTCAAGAA | 0.0525 |
| AGACCAAC | -0.108 |
| ATGTCCGC | -0.0241 |
| CCGAAAAA | 0.371 |
| ATTATCCC | 0.0672 |
| AAATGCTC | -0.0216 |
| CCCCGGAC | 0.0445 |
| ATATATTG | 0.0957 |
| CCGGATGC | 0.331 |
| GGAGGTAA | -0.0289 |
| ACGGCCGC | 0.244 |
| GCCGAGAA | 0.368 |
| GGCATACC | -0.214 |
| AGTAACTA | 0.173 |

| Sequence | PBM E-score |
| --- | --- |
| ATATAACG | 0.255 |
| CGCGGAAC | 0.382 |
| CCGAACCA | 0.154 |
| ACATGCTG | -0.257 |
| CATCCGGA | 0.375 |
| CGCCGGCC | 0.35 |
| AGGGCAAC | -0.00172 |
| ATCCGTAA | 0.149 |
| CTCGCTTC | -0.0232 |
| TACCGAAA | 0.204 |
| CAACCGGC | 0.323 |
| ACGGCGCG | 0.232 |
| GCGGCACC | 0.23 |
| GTAGCTAA | -0.0505 |
| GCTGCCGA | 0.292 |
| CACCGGCG | 0.238 |
| GCCGGCGC | 0.406 |
| TCGGATCA | 0.31 |
| ACAGCGGC | -0.0827 |
| ATATATTC | 0.319 |
| TAAGGTGA | -0.0772 |
| CTGGTGTA | -0.234 |
